The nature of assay [1]: yeast 75Q aggregation reduction – 75Q-TubU reporter (AID 1593). To be noted: Yeast 75Q polyglutamine aggregation reporter.
Assay [2] in a line: restoration of touch response, mutant HTT neurons – whole organism, C. elegans mechanosensory neurons, N-terminal huntingtin (AID 1599). To be noted: C. elegans polyQ-huntingtin mechanosensory neurons, stronger effect = higher value.
A short description of assay [3]: blockers of cytochrome c efflux from mitochondria – biochemical, purified mitochondria (AID 1603).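 Note: mouse liver mitochondria challenged with calcium chloride; signal normalized to the plate average as 100%.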 As to conditions: stronger effect = lower value.
Assay [4] is described as follows: polyglutamine aggregate formation blockers (AID 1604). To be noted: polyglutamine-induced protein aggregation inhibition assay; stronger effect = higher value; tested at 2.5 µM.
Assay [5] in a line: glutamate transport activators, MN-1 cells, MN-1 cell line (AID 1612).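 Note: tested at 1 µM final; 0% = mean of DMSO vehicle wells on each plate; positive means more glutamate uptake than control and negative means less.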 As to conditions: MN-1 motor neuron cells, stronger effect = higher value.
A short description of assay [6]: 75Q-TubH aggregate inhibition, S. cerevisiae, yeast (AID 1616). To be noted: S. cerevisiae 75Q-TubH polyglutamine aggregation suppression; stronger effect = higher value.

For part of these data: Results with a measured potency or affinity are listed apart.

`N.N.O=C(O)C1(C(=O)O)CCC1.[Pt]` showed a score in assay [1] of 1.14. In assay [2], this compound gave a rescue above control of 12.6. In addition, the cytochrome c release ratio in assay [3] amounted to 0.66. In assay [4], the inhibition of aggregation was found to be 37.7%. Further, the glutamate uptake change in assay [5] is -9.42%. Besides, the aggregation suppression score in assay [6] stood at 1.13.

These data come from PubChem BioAssay.
